Data as given in PubChem BioAssay (NCATS).
Inconclusive results are not listed. Values without a mark were called inactive. The source made the active and inactive calls. The call rests on the fitted dose curve; in most records, active means well fitted activation curve with a large enough effect; inconclusive means small, poorly fitted or top-dose-only effect; inactive means flat fitted curve, though single readings scatter.

experiment: HEK293 12hr Apoptosis Induction qHTS against the NCATS CANVASS Library (AID 1347361); conditions: HEK293 caspase-3/7 Caspase-Glo luminescence; series mostly up to 46.1 µM; caspase activation: at the top concentration; on caspase activation: 0% is about no effect
Excerpt: Natural products and their derivatives continue to be wellsprings of nascent therapeutic potential. However, many laboratories have limited resources for biological evaluation, leaving their previously isolated or synthesized compounds largely or completely untested. To address this issue, the Canvass library of natural products was assembled (https://tripod.nih.gov/canvass), in collaboration with academic and industry researchers, for quantitative high-throughput screening (qHTS) across a diverse set of cell-based and biochemical assays. The pure (>85% purity by liquid chromatography/mass spectrometry [LC/MS]) Canvass library of 346 natural products were submitted by 45 academic laboratories and companies around the world. We collected pure natural products to circumvent deconvolution and structure elucidation due to time and resource limitations. The library was formatted into 1536-well plates and evaluated in 50 qHTS (in an 11-pnt concentration series) bioassays with broad scope of disease-relevant mechanisms. The resulting data set from 50 different assays was then systematically analyzed to identify overall trends and specific natural products with interesting biological activities. Reported herein are the results of each individual qHTS and their corresponding assay protocol. The Caspase-Glo (R) (Promega) is a homogeneous, luminescent assay that measures caspase activity. The detection substrate contains tetrapeptide sequence DEVD in an "add-mix-measure" format. The reagent generates a luminescent signal produced by a thermostable luciferase. The luminescence is proportional to the amount of caspase activity in the assay reaction. National Center for Advancing Translational Sciences (NCATS), Rockville, MD National Institute of Health (NIH), Bethesda, Maryland
Cancer Cell Apoptosis Assay 1. In a 1536 well, white solid bottom tissue culture plates (Corning 7494), HEK293 cancer cells in DMEM + 10% FBS + 1% P/S media were dispensed in each well at a final concentration of 500 cells / well (5uL volume) using the Multidrop Combi (Thermo Fisher Scientific) dispenser. 2. Compounds were pin transferred (~23nL volume) via Wako Pin-tool (Wako Automation, Richmond VA) equipped with a 1536 pin head. The assay plates were treated with compounds in a concentration series with a final concentration range of […] to 103uM. 3. Doxorubicin was used as a control in a 16pnt titration (1mM; 1:2 dilution; 16-points; n = 2; column 3, rows 1 - 32) and was pin transferred via Wako Pin-tool equipped with a 1536 pin head. The final concentration range of doxorubicin is 0.1nM - 4uM. 4. The assay plates were incubated for 12 hours at 37 degrees C/5% CO2/95% Rh. 5. 3uL Caspase-Glo 3/7 (R) (Promega) detection reagent was then added to the assay plates (columns 2 - 48, rows 1 - 32) and incubated at room temperature, covered from light, for 15 min. 6. Luminescence signal was acquired via the ViewLux plate reader (PerkinElmer) using a clear filter, 20 second exposure, and 2x binning settings.
Potency means the concentration at half of the fitted maximal effect.

Compound	caspase activation	Potency
CCC[C@@H](C)/C=C(\C)[C@H](O)[C@H](C)/C=C/CC[C@@H](O)[C@H](C)[C@H](O)[C@H](C)[C@H](O)[C@H](C)[C@H]1O[C@H]([C@H](C)C(=O)O)CC[C@@H]1C	-5.93%	–
C/C=C/c1cc(OC)c2c(c1)[C@@H](C)[C@H](c1ccc(O)c(OC)c1)O2	2.84%	–
C=C1C(=O)O[C@H]2[C@H]1CC/C(CO)=C\CC[C@@]1(C)O[C@@H]21	–	23.5 µM (active)
CN1C(=O)C2C(N=CN2C)N(C)C1=O (stereo not given)	-1.42%	–
OCc1ccc2ocnc2c1	-0.983%	–
C/C(=C\[C@H](C)C(=O)CCCC1CC(=O)NC(=O)C1)[C@@H]1OC(=O)/C=C/CC/C=C/C[C@@H](O)[C@@H]1C	-3.72%	–
O=C(O)CC1OC(=O)c2c(O)cccc21 (stereo not given)	-0.932%	–
C[C@@H]1C(=O)[C@]23CC[C@H]1C[C@]21O[C@H]2C(C)(C)C=CC(=O)[C@@]23COC1=O	1.68%	–
C/C=C1/CC[C@@H]2c3[nH]c4ccccc4c3CCN2C1	-1.04%	–
C[C@H]1C[C@@H]([C@@H]2CC[C@]34O[C@H](CC[C@@]35C[C@H](C)C(=O)O5)CN24)OC1=O	1.25%	–
C=C(NC(=O)c1csc(-c2nc3c(cc2O)-c2nc(cs2)C(=O)NC(C(C)O)C(=O)N/C(=C(\C)O)c2nc(cs2)C(=O)NC2c4nc(cs4)C(=O)NC(COC(=O)c4c5c6c(cccc6n4O)COC(=O)[C@@H](OC4C[C@](C)(O)[C@H](N(C)C)[C@H](C)O4)C2OC5)c2nc-3cs2)n1)C(N)=O (stereo not given in full)	-1.36%	–
CC[C@@H]1C[C@@]2(CC)OC(=O)[C@@]3(CC)OC(=O)[C@@H]1[C@@H]23	0.462%	–
C[C@@H]1O[C@@H](O[C@@H]2[C@@H](O)[C@H](O[C@@H]3[C@@H](O)[C@@H](O)C(O[C@H]4[C@H](OC(=O)[C@]56CCC(C)(C)C[C@H]5C5=CCC7[C@@]8(C)C[C@H](O)[C@H](O[C@@H]9C[C@H](CO)[C@@H](O)[C@H](O)[C@H]9O)[C@@](C)(CO)C8[C@H](O)C[C@@]7(C)[C@]5(C)CC6)OC[C@H](O)[C@@H]4O)O[C@H]3C)OC[C@H]2O)[C@H](O)[C@H](O)[C@H]1O (stereo not given in full)	4.59% [at 27.5 µM]	–
C=C1C[C@@]23C=CC(=O)[C@@](C)(CCC(=O)Nc4c(OC5O[C@H](CO)[C@@H](O)[C@H](O)[C@H]5O)ccc(C(=O)O)c4O)C2C[C@@H]1CC3 (stereo not given in full)	-0.637%	–
CCCCCCCCCCCCCCC[C@H](O)C[C@@H](O)C[C@@H](O)C[C@@H](O)C[C@@H](O)C[C@H]1CC=CC(=O)O1	–	9.35 µM (active)
O=Cc1ccc2n1C[C@@]1(C[C@H](O)[C@@H](CO)O1)OC2	0.177%	–
CC1(C)CCC[C@]2(C)[C@@H]1CC[C@@]13C[C@@H](CC[C@H]12)C(C)(O)C3 (stereo not given in full)	0.87%	–
O=C1CC(c2cc(O)cc(O)c2)Oc2cc(O)ccc21 (stereo not given)	-4.85%	–
COc1cc(/C=C2/C(=O)N(c3ccc(O)cc3C(=O)O)[C@H](c3ccc(O)c(OC)c3)C2C(=O)Nc2ccc(O)cc2C(=O)O)ccc1O (stereo not given in full)	1.74%	–
C=C1C[C@@]23C=CC(=O)[C@@](C)(CCCC(C)C(=O)O)[C@@H]2C[C@@H]1CC3 (stereo not given in full)	3.13%	–

Compound	caspase activation	Potency
CC(O)/C=C/C1(O)C(C)(C)CC(O)CC1(C)O (stereo not given)	1.11%	–
CCC1=C2CCCN3C(=O)O[C@H]([C@H]1OC(C)=O)[C@H]23	1.2%	–
CN1CCc2cc3c(c4c2[C@H]1[C@@H](O)c1ccccc1-4)OCO3	-0.746%	–
O=Cc1ccc2n1C[C@@]1(C[C@H](O)[C@H](O)CO1)OC2	5.29%	–
CO[C@H]1/C=C/CC[C@@H](S[C@@H]2O[C@H](CO)[C@@H](O)[C@H](O)[C@H]2O)CC(=O)O[C@@H](/C(C)=C/[C@H](C)C(=O)CCCC2CC(=O)NC(=O)C2)[C@@H](C)[C@@H]1O	-3.32%	–
CC1(C)[C@H](Br)CC[C@]23C[C@]4(C)C(=O)CC12C[C@H]34	-1.31%	–
CO[C@@H]1[C@H](O)[C@@H](C)O[C@@H](OC[C@@H]2C(C)OC(=O)/C=C/[C@H](C)C(O[C@@H]3O[C@H](C)CC4(OC(=O)O[C@@H]4C)C3O)[C@@H](C)CC(C)C(=O)CC[C@H]3OC23)[C@@H]1OC (stereo not given in full)	-0.934%	–
C[C@]12CC[C@]3(C1)[C@H](CC2=O)CC(OC(=O)c1ccccc1)[C@H]1[C@@](CO)(C(=O)O)CCC[C@@]13C (stereo not given in full)	4.36%	–
COc1ccc2cc(NC(=O)C3=NO[C@H]4[C@H](O)C=C[C@@H](Cl)[C@@]4(O)C3)c(=O)oc2c1OC	-1.03%	–
C/C(=C\[C@H](C)C(=O)CCCC1CC(=O)NC(=O)C1)C(O)[C@@H](C)[C@H](O)C/C=C/CC/C=C/C(=O)O (stereo not given in full)	-1.85%	–
C/C=C/C=C/C1(O)C2C=C3C(=O)CC45C(=O)C(O)=C(C)C(=O)C4C1C1(C(=O)C(O)=C(C)C(=O)C351)C2C (stereo not given)	3.59%	–
O=C1C[C@@H](c2ccc(O)c(-c3c(O)cc(O)c4c3O[C@H](c3ccc(O)cc3)CC4=O)c2)Oc2cc(O)cc(O)c21	2.19% [at 27.5 µM]	–
COc1c(O)cc2oc(-c3ccccc3)cc(=O)c2c1O	-8.46%	–
C[C@@H]1O[C@@H](Oc2c(-c3ccc(O)cc3)oc3cc(O)cc(O)c3c2=O)[C@H](O)[C@H](O)[C@H]1O	2.24%	–
C[C@@H]1C(=O)[C@]23CC[C@H]1C[C@]21O[C@H]2C(C)(C)C=CC(=O)[C@]23COC1=O	-0.708%	–
C[C@@]12CCC[C@@](C)(C(=O)O)[C@H]1C[C@@H](O)[C@]13C[C@H]4C[C@H](O[C@@]4(C)C1)[C@@H]23	0.14%	–
C/C=C/C(=O)[C@@H](C)C1=CC(=O)C2=C(O[C@@]34CC[C@H](O)C(C)(C)[C@@H]3CC[C@H](C)[C@@]4(C)C2)C1=O	–	9.35 µM (active)
COC1C(O)C(OC(N)=O)C(Oc2ccc3c(O)c(NC(=O)c4ccc(O)c(CC=C(C)C)c4)c(=O)oc3c2C)OC1(C)C (stereo not given)	0.65%	–
COc1cc(/C=C/C(=O)O)ccc1O	2.17%	–
Oc1ccc(/C=C2/c3cc(O)cc(O)c3C(c3ccc(O)cc3)[C@H]2c2cc(O)cc(O)c2)cc1 (stereo not given in full)	-0.333%	–
